Article PMC5540273 (PLoS ONE, 2017)

Key:
Conditions in all cases: concentration: 1 μM, replicates: in singlicate; n = 1
[1] = test system: RIPK2
[2] = test system: RIPK4
[3] = test system: RIPK5
[4] = test system: ROCK1
[5] = test system: ROCK2
[6] = test system: ROS1
[7] = test system: RPS6KA4(Kin.Dom.1-N-terminal)
[8] = test system: RPS6KA4(Kin.Dom.2-C-terminal)
[9] = test system: RPS6KA5(Kin.Dom.1-N-terminal)
[10] = test system: RPS6KA5(Kin.Dom.2-C-terminal)
[11] = test system: T1, RSK1(Kin.Dom.1-N-terminal)
T1 construct: gene RPS6KA1

[12] = test system: T2, RSK1(Kin.Dom.2-C-terminal)
T2 construct: gene RPS6KA1

[13] = test system: T3, RSK2(Kin.Dom.1-N-terminal)
T3 construct: gene RPS6KA3

[14] = test system: T4, RSK2(Kin.Dom.2-C-terminal)
T4 construct: gene RPS6KA3

[15] = test system: T5, RSK3(Kin.Dom.1-N-terminal)
T5 construct: gene RPS6KA2

[16] = test system: T6, RSK3(Kin.Dom.2-C-terminal)
T6 construct: gene RPS6KA2

[17] = test system: T7, RSK4(Kin.Dom.1-N-terminal)
T7 construct: gene RPS6KA6

[18] = test system: T8, RSK4(Kin.Dom.2-C-terminal)
T8 construct: gene RPS6KA6

[19] = test system: S6K1
[20] = test system: SBK1
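Further: KINOMEscan kinase panel screen.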

| SMILES | %Inh [1] [%] | %Inh [2] [%] | %Inh [3] [%] | %Inh [4] [%] | %Inh [5] [%] | %Inh [6] [%] | %Inh [7] [%] | %Inh [8] [%] | %Inh [9] [%] | %Inh [10] [%] | %Inh [11] [%] | %Inh [12] [%] | %Inh [13] [%] | %Inh [14] [%] | %Inh [15] [%] | %Inh [16] [%] | %Inh [17] [%] | %Inh [18] [%] | %Inh [19] [%] | %Inh [20] [%] |
| --- | --- | --- | --- | --- | --- | --- | --- | --- | --- | --- | --- | --- | --- | --- | --- | --- | --- | --- | --- | --- |
| COc1cc(Nc2nccc(N3CCC(NC(=O)C4COc5ccccc5O4)C3)n2)cc(OC)c1OC (centres unmarked) [GSK1379761] | 0 | 0 | 0 | 26 | 37 | 54 | 0 | 0 | 0 | 0 | 3 | 4 | 0 | 24 | 0 | 12 | 0 | 2 | 0 | 20 |
| CCS(=O)c1ccc(-c2coc3ccc(-c4nnc(C)o4)cc23)cc1 (centres unmarked) | 0 | 7 | 0 | 0 | 28 | 15 | 24 | 11 | 2 | 0 | 0 | 18 | 5 | 0 | 3 | 11 | 18 | 6 | 8 | 0 |
| Cc1nnc(-c2ccc3ncn(-c4ccc(S(C)=O)cc4)c3c2)o1 (centres unmarked) | 19 | 0 | 0 | 0 | 16 | 0 | 0 | 0 | 3 | 4 | 19 | 21 | 4 | 0 | 0 | 18 | 0 | 32 | 0 | 0 |
| COc1cc2nccc(Nc3ccc(OCc4ccc(NC(C)=O)cc4)cc3)c2cc1OC.Cl [GW440135] | 61 | 0 | 0 | 13 | 6 | 0 | 0 | 0 | 0 | 12 | 0 | 0 | 19 | 0 | 4 | 0 | 2 | 0 | 9 | 5 |
| CCC(=O)c1c(-c2ccccc2)c2cc(Cl)ccc2c(=O)n1Cc1cc(C(=O)NC2CC2)n(C)n1 | 0 | 0 | 18 | 11 | 0 | 0 | 0 | 6 | 15 | 1 | 0 | 8 | 0 | 30 | 6 | 0 | 8 | 0 | 7 | 0 |
| O=C1NC(=O)C(c2ccccc2)=C1Nc1cccc(O)c1 [SB-390534] | 8 | 1 | 26 | 0 | 0 | 24 | 0 | 7 | 0 | 0 | 19 | 0 | 24 | 0 | 0 | 0 | 14 | 7 | 11 | 27 |
| COc1ccc(-c2cc3c(C)nc(N)nc3n([C@H]3CC[C@H](O)CC3)c2=O)cn1 | 0 | 0 | 0 | 0 | 0 | 0 | 5 | 0 | 0 | 0 | 6 | 0 | 0 | 0 | 0 | 0 | 0 | 0 | 0 | 0 |
| O=C(NCCNc1ccnc(Nc2ccc(F)cc2)n1)Nc1ccc2c(c1)OCO2 [GSK1379882] | 0 | 11 | 0 | 0 | 0 | 0 | 0 | 0 | 9 | 10 | 15 | 22 | 14 | 30 | 0 | 0 | 0 | 12 | 0 | 6 |
| Nc1n[nH]c2ncc(-c3ccccc3)cc12 [SB-517081] | 18 | 19 | 5 | 14 | 2 | 0 | 7 | 0 | 41 | 25 | 25 | 0 | 10 | 0 | 7 | 0 | 0 | 36 | 8 | 8 |
| COc1ccc(-c2cc3c(C)nc(N)nc3n([C@H]3CC[C@H](OCCO)CC3)c2=O)cn1 | 0 | 0 | 0 | 0 | 0 | 9 | 0 | 0 | 0 | 0 | 0 | 9 | 0 | 0 | 16 | 12 | 0 | 23 | 0 | 0 |
| COC(=O)c1c(-c2ccccc2)c2cc(Br)ccc2c(=O)n1Cc1ccc(NC(=O)CCC(=O)O)cc1 | 12 | 20 | 21 | 8 | 0 | 0 | 0 | 9 | 23 | 0 | 0 | 5 | 0 | 29 | 16 | 15 | 0 | 26 | 0 | 1 |
| CN1C(=O)C(Nc2ccccc2)=C(c2ccccc2)C1=O [SB-300079] | 0 | 5 | 25 | 7 | 43 | 0 | 8 | 0 | 0 | 9 | 8 | 0 | 37 | 0 | 0 | 0 | 10 | 12 | 0 | 0 |
| O=C(Nc1n[nH]c2nc(-c3ccccc3)c(Cl)cc12)C1CC1 [SB-734909] | 0 | 10 | 16 | 24 | 6 | 0 | 0 | 0 | 0 | 0 | 26 | 0 | 29 | 0 | 0 | 7 | 42 | 1 | 44 | 0 |
| CCC(=O)c1c(-c2ccccc2)c2cc(Cl)ccc2c(=O)n1Cc1ccc(C(=O)O)cc1 | 0 | 0 | 5 | 0 | 0 | 0 | 0 | 7 | 0 | 0 | 0 | 0 | 0 | 0 | 0 | 0 | 0 | 0 | 0 | 0 |
| CCc1nc(-c2cccc(C)c2)c(-c2ccncc2)s1 | 76 | 7 | 0 | 0 | 0 | 11 | 2 | 0 | 0 | 18 | 0 | 91.2 | 0 | 0 | 11 | 10 | 0 | 94.6 | 0 | 0 |
| Cl.NS(=O)(=O)c1cccc(Nc2cc(-c3ccc(F)cc3)n[nH]2)c1 [GW824645] | 0 | 15 | 22 | 0 | 18 | 11 | 17 | 0 | 0 | 3 | 0 | 0 | 35 | 0 | 0 | 0 | 15 | 0 | 0 | 0 |
| CCCNC(=O)Nc1ccc(Oc2ncnc3ccn(C)c23)cc1 | 0 | 13 | 34 | 0 | 6 | 0 | 0 | 0 | 23 | 6 | 14 | 13 | 27 | 0 | 0 | 5 | 25 | 0 | 0 | 20 |
| CCC(=O)c1c(-c2ccccc2)c2cc(Cl)ccc2c(=O)n1Cc1cc(S(C)(=O)=O)n(CC(N)=O)n1 | 0 | 0 | 0 | 0 | 0 | 0 | 0 | 0 | 30 | 22 | 0 | 0 | 0 | 0 | 1 | 6 | 0 | 5 | 0 | 0 |
| CCCC(=O)Nc1n[nH]c2ncc(-c3cccc4ccccc34)cc12 [SB-642057] | 28 | 36 | 10 | 0 | 3 | 0 | 14 | 0 | 16 | 0 | 26 | 24 | 14 | 0 | 0 | 0 | 0 | 15 | 16 | 7 |
